Source: PubChem BioAssay (Tox21)
The source made the active and inactive calls. A call without a number means that no potency is given here. The call rests on the fitted dose curve; in most records, active means well fitted curve in the direction sought with a large enough effect in the repeat runs; inconclusive means weak or mixed curves; inactive means flat fitted curve, though single readings scatter. Starred links: 1 amine or outer side, 2 acyl side, 3 side chain; linkers in the order of their positions; H or OH if unused. Positions of bridges follow the written chain, without caps; N, C: chain ends. Non-standard residues stand in square brackets, D forms with d. Residues, ends and D or L forms follow the SMILES beside them. *: point of attachment. X5 = NC1=N[C@@H]([C@H](N[*:1])C(=O)[*:2])C[C@H](O)N1; ΔAla(Z-3-ureido) = NC(=O)N/C=C(\N)C(=O)O; β3hOrn = NCCC[C@H](N)CC(=O)*; Orn = NCCC[C@H](N)C(=O)O; Dap = NC[C@H](N)C(=O)O; Mpa = O=C(O)CCS

Assay: qHTS assay to test for compound auto fluorescence at 535 nm (green) in HepG2 cell free culture (AID 720686)
Settings: Cell-free medium, green autofluorescence 485/535 nm; series mostly up to 46 µM

Compound | Potency
COC(=O)[C@H]1[C@H]2C[C@@H]3c4[nH]c5cc(OC)ccc5c4CCN3C[C@H]2C[C@@H](OC(=O)/C=C/c2cc(OC)c(OC)c(OC)c2)[C@@H]1OC | inactive
Cn1nnnc1SCC1=C(C(=O)O)N2C(=O)[C@@H](NC(=O)[C@H](OC=O)c3ccccc3)[C@H]2SC1 | inactive
CC(C)(C)CC(=O)OCC(=O)[C@@]12OC(C)(C)O[C@@H]1C[C@H]1[C@@H]3CCC4=CC(=O)C=C[C@]4(C)[C@@]3(F)[C@@H](O)C[C@@]12C | inactive
COc1ccc2c(=O)c(C)c(-c3ccccc3)oc2c1CN(C)C | inactive
CCOC(=O)COc1ccc2c(C)c(CCN(CC)CC)c(=O)oc2c1 | inactive
O=C(O)[C@H](CC(=O)N1C[C@H]2CCCC[C@H]2C1)Cc1ccccc1 | inactive
C=C1/C(=C\C=C2/CCC[C@]3(C)[C@@H]([C@H](C)OCCC(C)(C)O)CC[C@@H]23)C[C@@H](O)C[C@@H]1O | inactive
N=C(N)c1ccc(OCCCOc2ccc(C(=N)N)cc2Br)c(Br)c1 | inactive

Assay: qHTS assay to test for compound auto fluorescence at 460 nm (blue) in HepG2 cells (AID 720687)
Settings: autofluorescence 405/460 nm, 1 h; series mostly up to 46 µM
Procedure, shortened: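 Blue-channel autofluorescence (Ex/Em 405/460 nm, triamterene-equivalent) was measured after 1 hr compound exposure at 37 C, 5% CO2. Cells were HepG2, plated overnight at 37 C in MEM plus 10% FBS.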

Compound | outcome
COCC1=C(C(=O)OC(C)OC(=O)OC(C)C)N2C(=O)[C@@H](NC(=O)/C(=N\OC)c3csc(N)n3)[C@H]2SC1 (some centres not stated) | inactive
CO[C@@H]1[C@@H](O[C@@H]2O[C@H](C)[C@@H](O[C@H]3C[C@@](C)(O)[C@@H](OC(=O)CC(C)C)[C@H](C)O3)[C@H](N(C)C)[C@H]2O)[C@@H](CC=O)C[C@@H](C)[C@@H](O)/C=C/C=C/C[C@@H](C)OC(=O)C[C@H]1O | inactive
CC(=O)O[C@H]1C[C@@H]2CC[C@@H]3[C@H](CC[C@@]4(C)[C@H]3C[C@H](N3CC[N+](C)(C)CC3)[C@@H]4OC(C)=O)[C@@]2(C)C[C@@H]1N1CC[N+](C)(C)CC1 | inactive
NCCC[C@H](N)CC(=O)N[C@H]1CNC(=O)[C@H]([C@H]2C[C@H](O)NC(N)=N2)NC(=O)/C(=C/NC(N)=O)NC(=O)[C@H](CO)NC(=O)[C@H](CO)NC1=O (β3hOrn-[Dap]SS[ΔAla(Z-3-ureido)][X5]; lactam 1-C) | inactive
CCOc1ccc(C[C@H]2NC(=O)CCSSC[C@@H](C(=O)N3CCC[C@H]3C(=O)N[C@@H](CCCN)C(=O)NCC(N)=O)NC(=O)[C@H](CC(N)=O)NC(=O)[C@H]([C@@H](C)O)NC(=O)[C@H]([C@@H](C)CC)NC2=O)cc1 ([Mpa][dY](Et)ITNCP[Orn]G-NH2; disulfide 1-6) | inactive
O=P(O)(O)C(O)(Cc1cnc2ccccn12)P(=O)(O)O | inactive
OCC(O)COc1ccc(Cl)cc1 (configuration not stated) | inactive
CCCCCCCCCCCCCCCC(=O)OC[C@@H](NC(=O)C(Cl)Cl)[C@H](O)c1ccc([N+](=O)[O-])cc1 | inactive
NC(=O)Oc1ccc(Cc2ccccc2)cc1 | inactive
CCCC(CCC)C(N)=O | inactive
CC1CC(OC(=O)C(O)c2ccccc2)CC(C)(C)C1 (configuration not stated) | inactive
OC(CN1CCCCC1)c1cc(-c2ccccc2)on1 (configuration not stated) | inactive
CCC(c1ccccc1)c1noc(CCN(CC)CC)n1 (configuration not stated) | inactive
O=S(O)CNc1ccc(S(=O)(=O)c2ccc(NCS(=O)O)cc2)cc1 | inactive
C=CCN1CCCC1CNC(=O)c1cc(S(N)(=O)=O)cc(OC)c1OC (configuration not stated) | inactive
CCCCCCCCCCCCCCCCCC(=O)OCCO | inactive
CCCCCCCCCCCCCCCCCCCCCC(=O)Nc1ccn([C@@H]2O[C@H](CO)[C@@H](O)[C@@H]2O)c(=O)n1 | inactive
CCCCOC(=O)C(=O)Nc1cccc(-c2nn[nH]n2)c1 | inactive
CCOC(=O)[C@H](CCc1ccccc1)N[C@H]1CCCN2CCC[C@@H](C(=O)O)N2C1=O | inactive
CC(C)CN(C[C@@H](O)[C@H](Cc1ccccc1)NC(=O)O[C@@H]1CCOC1)S(=O)(=O)c1ccc(N)cc1 | inactive

Compound | outcome
O.O=C([O-])CC([S-])C(=O)[O-].[Au+].[Na+].[Na+] (configuration not stated) | inactive
O=P(O)(O)C(Sc1ccc(Cl)cc1)P(=O)(O)O | inactive
O=C(CCCN1CCC(C(=O)c2ccc(F)cc2)CC1)c1ccc(F)cc1 | inactive
C[C@H]1C[C@H]2[C@@H]3CCC4=CC(=O)C=C[C@]4(C)[C@@]3(F)[C@@H](O)C[C@]2(C)[C@@]1(O)C(=O)CCl | inactive
CC#CCC(C)[C@H](O)/C=C/[C@@H]1[C@H]2C/C(=C/CCCC(=O)O)C[C@H]2C[C@H]1O (some centres not stated) | inactive
NCCC[C@H](N)C(=O)O | inactive
CN1[C@@H]2CCC[C@H]1CC(NC(=O)c1nn(C)c3ccccc13)C2 (some centres not stated) | inactive
CS(=O)(=O)NC(=O)CCC/C=C\C[C@H]1C(=O)C[C@@H](O)[C@@H]1/C=C/[C@H](O)COc1ccccc1 | inactive
OC[C@@H](O)C(O)[C@H](O)CO | inactive
N[C@@H](C(=O)N[C@@H]1C(=O)N2C(C(=O)O)=C(CSc3cn[nH]n3)CS[C@H]12)c1ccc(O)cc1 | inactive
CC1(C)S[C@@H]2[C@H](NC(=O)Cc3ccccc3)C(=O)N2[C@H]1C(=O)O | inactive
COC(=O)[C@H]1[C@H]2C[C@@H]3c4[nH]c5cc(OC)ccc5c4CCN3C[C@H]2C[C@@H](OC(=O)/C=C/c2cc(OC)c(OC)c(OC)c2)[C@@H]1OC | inactive
Cn1nnnc1SCC1=C(C(=O)O)N2C(=O)[C@@H](NC(=O)[C@H](OC=O)c3ccccc3)[C@H]2SC1 | inactive
CC(C)(C)CC(=O)OCC(=O)[C@@]12OC(C)(C)O[C@@H]1C[C@H]1[C@@H]3CCC4=CC(=O)C=C[C@]4(C)[C@@]3(F)[C@@H](O)C[C@@]12C | inactive
COc1ccc2c(=O)c(C)c(-c3ccccc3)oc2c1CN(C)C | inactive
CCOC(=O)COc1ccc2c(C)c(CCN(CC)CC)c(=O)oc2c1 | inactive
O=C(O)[C@H](CC(=O)N1C[C@H]2CCCC[C@H]2C1)Cc1ccccc1 | inactive
C=C1/C(=C\C=C2/CCC[C@]3(C)[C@@H]([C@H](C)OCCC(C)(C)O)CC[C@@H]23)C[C@@H](O)C[C@@H]1O | inactive
N=C(N)c1ccc(OCCCOc2ccc(C(=N)N)cc2Br)c(Br)c1 | inactive
